This is one part of a sample in which hits are shown more often than they occur.
Sfp inh: Sfp phosphopantetheinyl transferase inhibition; Biochemical Sfp PPTase activity, qHTS; Potency, µM, inactives show largest response in the series, negative = inhibition, hits mostly inhibitors; hit rate 3.5% among 310,000; AID 1490;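 note: the enzyme is Sfp with the accession as filed and its product quenches rhodamine fluorescence; 0% = enzyme reaction without inhibitor and -100% = no enzyme wells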
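Step 1, compound plus 15 nM Sfp-PPTase, 15 min, room temperature. Step 2, add rhodamine-CoA (5 uM) and BHQ-2-YbbR (12.5 uM). Step 3, read 525/598 nm fluorescence at 0 and 30 min.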
G9a inh: G9a (human) methyltransferase inhibition | G9a H3K9 monomethylation, AlphaScreen, 2 h | AID 504332 | Potency, µM (top dose mostly 102 µM), without a hit: at the highest dose activity, negative = inhibition, hits mostly inhibitors | hit rate 8.8% among 350,000 | Q96KQ7; note: % is set by controls: 0 for no effect and ±100 for the full control effect; nearly all actives have a fitted effect of over 75% in size
Target sequence (Q96KQ7 913-1193 limits assumed): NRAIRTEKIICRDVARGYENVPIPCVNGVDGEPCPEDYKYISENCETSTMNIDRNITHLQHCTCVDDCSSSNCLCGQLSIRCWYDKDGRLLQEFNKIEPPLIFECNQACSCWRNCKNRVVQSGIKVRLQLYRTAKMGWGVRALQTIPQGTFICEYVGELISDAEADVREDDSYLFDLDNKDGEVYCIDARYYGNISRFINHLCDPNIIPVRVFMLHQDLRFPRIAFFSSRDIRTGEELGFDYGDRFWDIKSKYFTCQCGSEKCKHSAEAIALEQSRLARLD
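Methyltransferase reactions run at room temperature for 2 h (20 nM enzyme, 500 nM biotin-H3K9 peptide, 20 uM SAM) after a 15 min compound preincubation; product detected by AlphaScreen beads and anti-H3K9me1 antibody.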
VDR inh: vitamin D3 receptor (human) inhibition; P11473; Potency, µM, inactives show max response, negative = inhibition, most hits filed as inhibitors; hit rate 0.93% among 400,000; VDR-SRC2-3 peptide fluorescence polarization, 2 h; note: % is set by controls: 0 for no effect and ±100 for the full control effect
Target sequence (P11473 whole entry, looked up): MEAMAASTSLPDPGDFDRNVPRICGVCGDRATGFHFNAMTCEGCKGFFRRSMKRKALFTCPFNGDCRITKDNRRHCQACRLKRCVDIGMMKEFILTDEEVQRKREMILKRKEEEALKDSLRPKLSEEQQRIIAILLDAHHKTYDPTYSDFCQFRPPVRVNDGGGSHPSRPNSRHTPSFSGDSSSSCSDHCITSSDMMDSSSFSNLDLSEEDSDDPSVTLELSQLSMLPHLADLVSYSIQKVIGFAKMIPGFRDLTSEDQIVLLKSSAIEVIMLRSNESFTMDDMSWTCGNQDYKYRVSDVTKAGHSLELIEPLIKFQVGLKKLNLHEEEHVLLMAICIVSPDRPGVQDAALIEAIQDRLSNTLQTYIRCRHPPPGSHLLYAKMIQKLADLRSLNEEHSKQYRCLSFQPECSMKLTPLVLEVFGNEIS
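The screen uses fluorescence polarization to detect compounds that interfere with recruitment of the SRC2-3 coactivator peptide to VDR; plates are read after 2 h at room temperature.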
Glioma ERSR ind: ER stress response induction in glioma; U87-MG GRP78 promoter luciferase reporter, 16 h; Potency, µM, inactives show at the highest dose activation, usual class: activators; hit rate 0.02% among 420,000; note: series mostly up to about 76 µM; % of control where 0% means no effect; nearly all actives have a fitted effect of over 35% in size
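Stably transfected U87-MG human glioma cells carrying a GRP78-based luminescent sensor were seeded at 1000 cells/well, pin-dosed with compounds and incubated 16 h. Luciferase reagent was then added, and end-point luminescence was read after 10 min at room temperature.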
12-LOX inh: ALOX12 (human) lipoxygenase inhibition; Potency, µM (top dose mostly 108 µM), inactives show at the top dose activity change, negative = inhibition, hits mostly inhibitors; hit rate 1.1% among 580,000; purified 12hLO, xylenol orange hydroperoxide absorbance; note: % is set by controls: 0 for no effect and ±100 for the full control effect
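Purified human 12hLO (150 nM final) in 25 mM Hepes, 0.01% Triton X-100, pH 7.0 was preincubated 15 min at room temperature with compound. Then 40 uM arachidonic acid was added, 30 min. Hydroperoxide was read by Fe-XO absorbance ratio 573/405 nm.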
An asterisk follows results filed as active; ? = inconclusive; / = no result given; [ ] = another dose, or the depositor's remark. Calls come from the whole dose curve; as a rule, active = well fitted curve in the direction sought with a large enough effect; inconclusive = small, poorly fitted or top-dose-only effect, or another doubt; inactive = no such curve, though single readings can be large; an effect the other way counts as inactive or inconclusive. Potency is the fitted concentration of half-maximal effect.

SMILES	Sfp inh	G9a inh	VDR inh	Glioma ERSR ind	12-LOX inh
CCOCCCn1c(=S)[nH]c2cc(C(=O)NCCOC)ccc2c1=O	79µM*	?	2%	-2%	-15%
Cc1ccc(C(=O)N/C(=C\c2ccc(Br)cc2)c2nc(=S)[nH][nH]2)cc1	1%	15%	1%	3%	16µM*
Cc1cccc(COC(=O)c2ccc(C#N)cc2)c1	/	/	/	/	-15%
CC1(c2ccc([N+](=O)[O-])cc2)Nc2ccccc2S1 (configuration not stated)	50µM*	28µM*	?	?	?
O=C(NCCNC(=O)c1c[nH]c2ccccc12)c1ccncc1	/	/	/	/	4%
COC(=O)C1=C(C(=O)OC)SC2(S1)C(C(=O)OC)=C(C(=O)OC)SC1=C2c2cc(C)ccc2NC1(C)C	2.8µM*	?	?	2%	?
COC(=O)CCC(NC(=O)OCc1ccccc1)C(=O)NC(CC(C)C)C(=O)OC (configuration not stated)	23%	-12%	-17%	-2%	0%
COc1ccc(OCc2cc(C(=O)NCCN3CCCc4ccccc43)no2)c(Cl)c1	4%	?	-18%	-1%	16µM*
CN1CCOc2c(C(=O)NCCN3CCNC3=O)cc(-c3cccc4[nH]ccc34)cc21	/	/	/	/	-6%[176 µM]
CN(C)c1ccc(C(=O)N[C@H]2CO[C@H]3[C@@H]2OC[C@@H]3n2cc(COc3ccccc3)nn2)cc1	/	/	/	/	-5%
NC(=O)CSc1nnc(NC(=O)C2CC(=O)N(c3ccc(F)cc3)C2)s1 (configuration not stated)	?	/	-27%	-1%	?
O=C(Cc1ccc(-c2csc(Nc3ccc(F)cc3)n2)s1)N1CCOCC1	/	/	/	/	32µM*
CCn1c(/C=C/N(C(C)=O)c2ccccc2)[n+](CC)c2ccc(Cl)cc21	22%	79µM*	-14%	-2%	?
O=C(NC(=S)Nc1cccc2ncccc12)c1cccs1	45µM*	50µM*	-8%	-4%	-18%
CN(C)c1cccc2c(C=C(C#N)C#N)ccc(N(C)C)c12	-4%	8.9µM*	-13%	-2%	-16%
Cc1cccc(NC(=S)NNC(=O)c2cccc([N+](=O)[O-])c2)c1	0%	20µM*	17%	1%	303%
CCCCc1ccc(-c2csc(-c3nc(-c4ccc(C)cc4)c(C)s3)n2)cc1	/	/	/	/	12%
O=C(NCC1CCOCC1)Nc1cc(F)c(F)c(F)c1	/	/	/	/	1%
CC(Sc1nnc(C2CC2)n1Cc1ccco1)C(=O)Nc1ccnn1C(C)C (configuration not stated)	/	/	/	/	-9%
Cc1cc2oc(=O)cc(CN(C)Cc3ccco3)c2cc1C	/	/	/	/	-21%
c1ccc(Sc2cccc3ccccc23)c(CNC2=NCCN2)c1	-20%	16µM*	-11%	-4%	?
COc1ccc(N2CCN(C(CNS(=O)(=O)c3cc(F)ccc3F)c3cccnc3)CC2)cc1 (configuration not stated)	9%	45µM*	-10%	-1%	1%
[O-]/[N+](=C\c1ccccc1)c1ccccc1	/	10%[0.501 µM]	-15%	4%	?
O=C(CSc1nc2ncc(Br)cc2[nH]1)c1cccc([N+](=O)[O-])c1	7%	45µM*	-13%	-3%	-25%
CCOc1ccccc1NC(=O)C(C)Sc1nc(-c2ccccc2)c(C#N)c(=O)[nH]1 (configuration not stated)	/	-23%[59 µM]	-2%	-1%	?
SMILES	Sfp inh	G9a inh	VDR inh	Glioma ERSR ind	12-LOX inh
COc1cc(OC)cc(C(=O)NCc2n[nH]c(=S)n2-c2ccccc2)c1	89µM*	7%[0.0925 µM]	3%	-3%	?
O=C(O)c1ccc(/C=N/N2CCN(Cc3cccc4ccccc34)CC2)cc1	10%	45µM*	10%	-2%	-1%
CN(CC(=O)NC(N)=O)Cc1ccc(C(F)(F)F)cc1	/	/	/	/	-13%
CCOC(=O)c1ccc(NC(=O)CSc2nc(=O)[nH]nc2C)cc1	/	/	/	/	-4%
CC(C)(C)C1CCC(=NNc2nc3ccccc3[nH]2)CC1 (configuration not stated)	-9%	40µM*	0%	1%	-13%
Nc1nc(-c2ccccc2)c(N=Nc2ccc(Cl)cc2)s1	25µM*	2µM*	-9%	0%	-19%
O=C1N/C(=N\S(=O)(=O)Cc2ccccc2)S/C1=C/c1cc([N+](=O)[O-])ccc1O	28µM*	40µM*	?	-4%	-29%
O=C(NCc1ccc(F)cc1)N1CC(Oc2ccc(-c3noc(-c4ccccc4)n3)cc2)C1	/	/	/	/	-1%
Cc1cc(O)c(C(C)C)cc1N=Cc1cc([N+](=O)[O-])ccc1O	14µM*	/	?	-4%	?
CC(C)=NOCc1ccc(-c2cn([C@@H]3COC[C@@H]3O)nn2)cc1	14µM*	/	/	-1%	/
COc1ccc(C2CC(=O)N3C(=C2C#N)SCC3(O)c2ccccc2)cc1 (configuration not stated)	50µM*	-35%[59 µM]	15%	0%	3%
CC(C)N(Cc1ccccc1)S(=O)(=O)c1cccc2nsnc12	/	/	/	/	-5%
COc1ccc(-n2cnnc2SCC(=O)N2CCN(c3ccccc3)CC2)cc1	0%	?	-7%	-5%	0%
Nc1ncnc(Nc2ccc(Cl)cc2)c1[N+](=O)[O-]	/	/	/	/	30%
CCOC(=O)CNC(=O)CSc1cn(CC(=O)N(CC)CC)c2ccccc12	/	/	/	/	4%
Cc1c(NC(=O)/C(C#N)=C/c2ccc(-c3ccc(Cl)cc3)o2)c(=O)n(-c2ccccc2)n1C	?	20µM*	-22%	-4%	?
O=C(c1ccc2c(c1)N(Cc1ccc(F)cc1)CCS2)N1CCN(c2ccccc2)CC1	/	?	-7%	0%	-10%
Cc1nnc(SCC(=O)Nc2cccc(S(=O)(=O)N3CCCCC3)c2)s1	/	10%[2.33 µM]	2%	-3%	4%
COc1ccc(C)cc1NC(=O)CN1CCN(c2ccccn2)CC1	11%	6%	?	-3%	9%
COC(=O)c1sc(NC(=O)c2ccc(Cn3cc(Cl)cn3)o2)c(C#N)c1C	16µM*	7.9µM*	?	-7%	4%
c1csc(-c2noc(COc3ccc4c(c3)CCCC4)n2)c1	45µM*	4%[12.7 µM]	7%	8%	0%
Cc1cc(O)cc(O)c1C(=O)Cc1cscn1	-9%	-46%	-1%	0%	0%
O=C(CCCN1C(=O)/C(=C/c2ccccc2)SC1=S)Nc1ccc(C(=O)O)c(O)c1	13%	?	?	10%	?
COc1ccc(N2C(=O)C(Cl)=C(NCc3ccccc3)C2=O)cc1	-4%	45µM*	-20%	1%	?
Cc1oc(-c2ccccc2)cc1C(=O)NC(Cc1c[nH]c2ccccc12)C(=O)O (configuration not stated)	40µM*	?	-17%	-3%	?
COc1cc(/C=C/C(=O)c2cccs2)cc(OC)c1OC	?	/	13µM*	-8%	/

Screens as filed in PubChem.
